Structures are written as SMILES. Values joined by “and” are separate entries in the source; they are usually repeats but may differ in a detail not shown here. Equal values may be shown once. Active and inactive are the calls of the source. Rule as the data show it, unless noted: active = inhibition above about 80%; inactive = the rest.

Test [1] in a line: kinase inhibitors against Plasmodium liver-stage infection, cell-based, known kinase inhibitor set, luminescence, hepatoma host viability (AID 624392; call rule not given here;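 also: infected cells incubated roughly two days before readout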). Particulars: Plasmodium liver stage in hepatoma cells, luciferase luminescence, concentration not given here; liver cell % of control: measured here: host liver cell viability; parasite % of control: stronger effect = lower value.
Test [2] can be described thus: viability rescue of complex I mutant cybrids, primary screen, cell-based, galactose medium, ATP luminescence (AID 1645843;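 active = z-score of at least 1.8 in each of two replicates, scored against plate mean and spread of sample wells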;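 also: positive z means more ATP and so rescue of galactose-driven cybrid death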). To be noted: complex I mutant cybrid cells, 72 h, stronger effect = higher value.
The nature of test [3]: hESC survival regulators, cell-based (AID 493140; call rule not given here;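 also: cells exposed to compounds for four days before counting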). Particulars: human embryonic stem cell survival screen; stronger effect = higher value.
The nature of test [4]: liver-stage malaria parasite growth inhibition, primary screen, cell-based, HepG2, luciferase luminescence, HepG2 viability (AID 624349; in the data active = parasite load remaining mostly below about 12%, no sharp cut-off; inactive = mostly above about 10%;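 also: 100% = mean of DMSO negative control wells on the same plate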). To be noted: P. berghei liver stage in HepG2, luciferase luminescence, concentration not given here; parasite load remaining: stronger effect = lower value; viability: measured here: HepG2 viability without parasites.
Test [5] deals with NAD(+) hydrolase SARM1 (Homo sapiens) (UniProt Q6SZW1). The test is described as follows: SARM1 TIR NADase inhibitors, cell lysate, NAD-Glo luminescence (AID 1508614;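 active = compound whose remaining NAD level is above about 45 nM, limit read from the data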;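 also: higher remaining NAD means stronger inhibition of SARM1 NADase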). To be noted: SAM-TIR HEK293T lysate NADase, at 1 µM, stronger effect = higher value.
Chain of NAD(+) hydrolase SARM1 (Homo sapiens) (Q6SZW1 whole entry, looked up, the tested form may be a part): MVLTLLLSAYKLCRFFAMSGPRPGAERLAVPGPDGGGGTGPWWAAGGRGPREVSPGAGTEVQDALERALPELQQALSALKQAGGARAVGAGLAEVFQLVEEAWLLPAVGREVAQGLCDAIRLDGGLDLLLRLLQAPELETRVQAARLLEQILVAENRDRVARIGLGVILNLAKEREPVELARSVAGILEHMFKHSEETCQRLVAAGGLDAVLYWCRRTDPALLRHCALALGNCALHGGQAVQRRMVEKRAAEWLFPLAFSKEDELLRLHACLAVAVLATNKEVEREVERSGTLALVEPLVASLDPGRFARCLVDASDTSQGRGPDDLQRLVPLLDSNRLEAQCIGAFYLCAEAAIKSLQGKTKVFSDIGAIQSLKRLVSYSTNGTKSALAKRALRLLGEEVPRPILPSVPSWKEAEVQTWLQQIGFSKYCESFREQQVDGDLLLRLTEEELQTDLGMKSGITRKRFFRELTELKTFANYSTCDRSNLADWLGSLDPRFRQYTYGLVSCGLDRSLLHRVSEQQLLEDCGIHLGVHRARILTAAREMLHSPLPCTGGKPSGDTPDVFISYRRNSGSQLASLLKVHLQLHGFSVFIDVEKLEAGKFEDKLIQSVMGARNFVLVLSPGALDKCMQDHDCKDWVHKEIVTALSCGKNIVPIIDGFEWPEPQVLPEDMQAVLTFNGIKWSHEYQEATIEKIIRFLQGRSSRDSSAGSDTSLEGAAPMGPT
The target in test [6] is Mitogen-activated protein kinase 7 (Homo sapiens) (UniProt Q13164). The test is described as follows: ERK5 transactivation activators in reporter cells, primary screen, cell-based, HTS (AID 1508626;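 active = luciferase signal above three times the same-plate solvent-only control wells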;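 also: luciferase driven by Gal4-ERK5 fusion binding five Gal4 sites before minimal TATA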). To be noted: HeLa Gal4-ERK5 transactivation, 18 h, at 5 µM, stronger effect = higher value.
Chain of Mitogen-activated protein kinase 7 (Homo sapiens) (Q13164 whole entry, looked up, the tested form may be a part): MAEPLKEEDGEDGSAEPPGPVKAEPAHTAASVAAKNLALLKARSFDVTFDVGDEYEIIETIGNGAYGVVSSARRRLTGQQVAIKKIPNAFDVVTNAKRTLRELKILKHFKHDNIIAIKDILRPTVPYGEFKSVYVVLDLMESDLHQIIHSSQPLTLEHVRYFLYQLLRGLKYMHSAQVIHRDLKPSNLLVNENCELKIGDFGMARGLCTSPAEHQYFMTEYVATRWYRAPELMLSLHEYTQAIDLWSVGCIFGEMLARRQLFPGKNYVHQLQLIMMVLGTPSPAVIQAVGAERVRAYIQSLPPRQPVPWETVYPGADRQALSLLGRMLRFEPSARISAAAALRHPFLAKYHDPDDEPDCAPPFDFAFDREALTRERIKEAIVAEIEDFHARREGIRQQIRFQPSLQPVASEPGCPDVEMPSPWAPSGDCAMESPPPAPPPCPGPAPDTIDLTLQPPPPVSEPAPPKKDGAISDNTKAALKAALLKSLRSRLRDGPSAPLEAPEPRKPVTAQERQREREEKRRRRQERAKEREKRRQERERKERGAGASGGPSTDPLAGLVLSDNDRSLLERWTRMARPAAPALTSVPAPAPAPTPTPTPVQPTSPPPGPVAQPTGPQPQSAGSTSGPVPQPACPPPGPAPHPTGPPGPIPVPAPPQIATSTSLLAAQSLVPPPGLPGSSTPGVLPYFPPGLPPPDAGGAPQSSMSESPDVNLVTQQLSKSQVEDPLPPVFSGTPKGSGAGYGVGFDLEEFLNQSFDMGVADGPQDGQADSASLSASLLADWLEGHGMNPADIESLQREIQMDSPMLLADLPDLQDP
Test [7] concerns Hepatitis C virus NS3 helicase. The test is described as follows: HCV NS3 helicase inhibitors, primary screen, biochemical, fluorescence polarization, LOPAC1280 library (AID 687035; in the data active = inhibition above about 37%). To be noted: Purified HCV NS3 helicase, Cy5-dT15 ssDNA binding fluorescence polarization; stronger effect = higher value; concentration not given here. A general note: Fluorescence polarisation rises when a labelled molecule tumbles more slowly, as on binding a larger partner.

The nature of test [8]: Cy5 fluorescence quenching or enhancement artefacts, artefact control for HCV NS3 helicase inhibitor project, biochemical, LOPAC1280 (AID 687037; call rule not given here). Particulars: Cy5-DNA-NS3h complex fluorescence interference counterscreen.
A short description of test [9]: phospholipid biosynthesis inhibitors in animal cells, primary screen, cell-based, LOPAC library, screen 4 (AID 1347384; call rule not given here). Particulars: phospholipid biosynthesis inhibition screen, at 10 µM.
Test [10] in a line: circadian clock period modulators, cell-based, LOPAC library, luminescence reporter (AID 2774; call rule not given here;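 also: values are relative to mean of DMSO wells on each plate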). To be noted: circadian reporter cells, at 7 µM, actives lie on both sides.
Test [11] can be described thus: inhibitors of Cryptococcus chitosan production, flow cytometry, Cibacron Brilliant Red staining (AID 1347148; call rule not given here;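 also: compound exposure lasted three days at 37 degrees C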). Particulars: Cryptococcus neoformans chitosan, stronger effect = lower value; at 10 µM unless noted.
Test [12] in a line: LFS_MB_1R medulloblastoma cell growth inhibition, synergistic combos for chromothripsis tumors, cisplatin or BGB combos (AID 1671452).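 Also: cells exposed for 96 hours before readout.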 To be noted: LFS_MB_1R medulloblastoma cells, stronger effect = higher value.
Test [13] is described as follows: CRL2098 osteosarcoma cell growth inhibition, synergistic combos for chromothripsis tumors, BGB or cisplatin IC20 combos (AID 1671454).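 Also: cells exposed for 96 h before readout; 0% = vehicle DMSO and 100% = killing by high DMSO.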 Particulars: CRL2098 osteosarcoma cells, drug combinations, stronger effect = higher value.
Test [14] in a line: HD-MB03 medulloblastoma cell growth inhibition, synergistic combos for chromothripsis tumors, BGB or cisplatin IC20 combos (AID 1671455; in the data active = inhibition above about 83%;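 also: 0% = vehicle DMSO and 100% = high DMSO as cytotoxic control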). To be noted: HD-MB03 medulloblastoma cells, stronger effect = higher value.
Test [15] is described as follows: UWB1.289 ovarian carcinoma cell growth inhibition, synergistic combos for chromothripsis tumors, BGB or cisplatin combos (AID 1671456).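 Also: cells exposed to compound for four days; 0% = vehicle DMSO and 100% = killing by high DMSO.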 To be noted: UWB1.289 ovarian carcinoma cells, stronger effect = higher value.
Test [16] is described as follows: LFS_MB_2R medulloblastoma cell growth inhibition, synergistic combos for chromothripsis tumors, cisplatin combos (AID 1671457).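 Also: cells exposed to compound for four days before readout.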 Particulars: LFS_MB_2R medulloblastoma cells, stronger effect = higher value.
Test [17] is described as follows: UWB1.289_BRCA1 ovarian cancer growth, cell-based, BGB or cisplatin combinations (AID 1671459). Particulars: UWB1.289 BRCA1 ovarian carcinoma, drug combinations, stronger effect = higher value.
Test [18] is described as follows: human astrocyte viability loss, single and combined drugs, cytotoxicity control for chromothriptic childhood tumor combination screen, cell-based, BGB or cisplatin IC20 combos (AID 1671460).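 Also: cells exposed to compounds for 96 hours before viability readout; 0% = vehicle and 100% = killing control.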 To be noted: Human astrocytes, drug combinations, stronger effect = higher value.
Test [19] is described as follows: growth inhibition of CRL1545 osteosarcoma cells, cell-based, cisplatin and BGB IC20 combos (AID 1671464).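 Also: cells exposed to compound for 96 hours before readout; 0% = vehicle DMSO and 100% = high DMSO killing control.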 Particulars: stronger effect = higher value.
Where [20] appears, read: measured here: combination with BGB IC40, at 0.05 µM.
The mark [21] stands for this setting: measured here: combination with cisplatin, at 0.5 µM.
Where [22] appears, read: measured here: combination with cisplatin, at 5 µM.
Setting [23] is: measured here: combination with BGB at IC20, at 0.5 µM.
Setting [24] is: measured here: combination with cisplatin at IC20, at 0.5 µM.
Setting [25] is: measured here: combo with BGB at IC20, at 0.5 µM.
Setting [26] is: measured here: combo with cisplatin at IC20, at 0.5 µM.
[27] abbreviates: measured here: inhibition with BGB combination, at 0.05 µM.
The mark [28] stands for this setting: measured here: inhibition with cisplatin combination, at 0.05 µM.
Setting [29] is: BGB combination, concentration series, at 5 µM.
The mark [30] stands for this setting: cisplatin combination, concentration series, at 5 µM.
Where [31] appears, read: measured here: combo with BGB IC20, at 0.5 µM.
[32] abbreviates: measured here: combo with cisplatin IC20, at 0.5 µM.
Setting [33] is: measured here: with BGB IC20 combination, at 0.5 µM.
Where [34] appears, read: measured here: with cisplatin IC20 combination, at 0.5 µM.

`OCCn1cc(-c2cnc3nnn(Cc4ccc5ncccc5c4)c3n2)cn1`: in [1], the liver cell % of control is 97.5% and 96.9% and 96.4%; the parasite % of control is 74.3% (inactive) and 94.9% (inactive) and 55.7% (inactive).

As for `O=C(O)CCCc1c[nH]c2ccccc12`, the z-score in test [2] is 1.11 (inactive).

In general, viability refers to a read-out of living cells in per cent, often relative to untreated cells. Regarding `CC[C@H](CO)Nc1nc(NCc2ccccc2)c2ncn(C(C)C)c2n1`, the survival in test [3] is 75.1 (inactive). In addition, in test [4], the parasite load remaining was 29.6% (inactive) and the viability was found to be 68.3%.

In the case of `CO[C@H]1/C=C/O[C@@]2(C)Oc3c(C)c(O)c4c(O)c(c5c(nc6cc(C)ccn65)c4c3C2=O)NC(=O)/C(C)=C\C=C\[C@H](C)[C@H](O)[C@@H](C)[C@@H](O)[C@@H](C)[C@H](OC(C)=O)[C@@H]1C`, the remaining NAD in test [5] is 10 nM (inactive). Moreover, in test [6], the luciferase signal was 32 AU (inactive).

Turning to `Cc1cccc(-c2[nH]c(C(C)(C)C)nc2-c2ccc3c(c2)OCO3)n1`, in test [4], the parasite load remaining is 33.2% (inactive) and the viability worked out at 61.8%.

What is called inhibition is the change of the read-out against control, counted positive when it falls. Turning to `Cc1cccc(-c2[nH]c(C(C)(C)C)nc2-c2ccc3nccnc3c2)n1`, the inhibition in test [7] is -3% (inactive). Moreover, the fluorescence ratio (interference) in [8] was 1 (inactive). Moreover, the compound was classed as inactive in [9]. Also, in test [2], the z-score was -1.01 (inactive).

On to `O=c1c(O)c(-c2cc(O)c(O)c(O)c2)oc2cc(O)cc(O)c12`, for which the period change in [10] is -0.075 h (inactive). The survival in test [3] is 2.42 (inactive). Moreover, in [4], the parasite load remaining was 81.9% (inactive) and 74.4% (inactive); the viability is 106% and 74.8%. Besides, the inhibition in test [7] is 8% (inactive). Besides, the fluorescence ratio (interference) in [8] is 1 (inactive). Besides, the result in [9] was inactive. Also, the z-score in [2] is -1.22 (inactive).

With `Cc1ccc2c(c1)C(=O)[C@]1(O)CCN(c3ccccc3)C1=N2`, the fold fluorescence in test [11] was 7.57 [at 171 µM] (inactive).

`O=C(c1cc(Cc2n[nH]c(=O)c3ccccc23)ccc1F)N1CCN(C(=O)C2CC2)CC1`: the inhibition in test [12] (at 0.5 µM) is 0.5% (inactive) and -18.6% (inactive); in test [12] (setting [20]) it was 4.09% and -28.6%; in test [12] (setting [21]), -5.89% and -28.2%; in test [12] (setting [22]), 10.2% and -13.4%; in test [13] (at 0.5 µM), -22.2% (inactive) and -52% (inactive); in test [13] (setting [23]), -38.6% and -22.3%. Moreover, the inhibition in [13] (setting [24]) is 8.08% and -53.7%; in [14] (at 0.5 µM), 0.63% (inactive) and 3.05% (inactive); in test [14] (setting [25]) it was -2.67% and 1.02%; in test [14] (setting [26]), 5.32% and 12.9%; in [15] (at 0.5 µM) it was 3.95% (inactive) and -1.88% (inactive); in [15] (setting [27]), -15.9% and -18%. For the same compound, the inhibition in [15] (setting [28]) was -0.831% and -12.7%; in test [16] (at 0.5 µM) it was -13.1% (inactive) and -23.1% (inactive); in [16] (setting [21]), -6.19% and -20.5%; in test [16] (setting [22]) it was -14.1% and -19.5%; in [17] (setting [29]) it was 15.2% and -17.7%; in [17] (at 0.5 µM), 3.2% (inactive) and -8.35% (inactive). Further, the inhibition in test [17] (setting [30]) is 8.98% and -4%; in test [18] (at 0.5 µM), 4.09% (inactive) and -6.96% (inactive); in [18] (setting [31]), 0.597% and -11.9%; in test [18] (setting [32]) it was 7.1% and 3.7%; in test [19] (at 0.5 µM), 11% (inactive) and 18.2% (inactive); in test [19] (setting [33]) it was 2.64% and 8.45%. Moreover, the inhibition in [19] (setting [34]) was 15.2% and 23.1%; in test [19] (single agent, at 0.05 µM), 8.77% and 29.2%; in test [19] (single agent, at 5 µM) it was 44.7% and 52.9%.

As to `CC#CCn1c(N2CCC[C@@H](N)C2)nc2c1c(=O)n(Cc1nc(C)c3ccccc3n1)c(=O)n2C`, the remaining NAD in [5] was 10 nM (inactive).

In the case of `C[C@@H]1CN(CC(=O)Nc2ccc3c(c2)Cc2cccc(-c4cc(=O)cc(N5CCOCC5)o4)c2S3)C[C@H](C)O1`, the inhibition in test [12] (at 0.5 µM) was -8.44% (inactive) and -21% (inactive); in test [12] (setting [20]), 3.35% and -5.52%; in test [12] (setting [21]), -14.6% and -41.1%; in test [12] (setting [22]), -56% and -92.8%; in test [13] (at 0.5 µM), -44.4% (inactive) and -42.5% (inactive); in [13] (setting [23]), -21.5% and -30.1%. Also, the inhibition was -75.7% and -79.9% in test [13] (setting [24]); -12% (inactive) and -9.56% (inactive) in [14] (at 0.5 µM); -14.5% and -20% in test [14] (setting [25]); -16.9% and 0.275% in test [14] (setting [26]); -15.2% (inactive) and 1.44% (inactive) in [15] (at 0.5 µM); -5.12% and -6.06% in test [15] (setting [27]). For the same compound, the inhibition in [15] (setting [28]) is -21.5% and 20.1%; in test [16] (at 0.5 µM), -9.09% (inactive) and -22.8% (inactive); in test [16] (setting [21]), -17.7% and -28.5%; in test [16] (setting [22]), 7.16% and -9%; in [17] (setting [29]), -11.5% and 19.3%; in [17] (at 0.5 µM), -16.3% (inactive) and -2.61% (inactive). The inhibition in [17] (setting [30]) was -2.71% and 10.4%; in [18] (at 0.5 µM) it was -26.1% (inactive) and -28.5% (inactive); in test [18] (setting [31]), -42.3% and -37.5%; in [18] (setting [32]), -29% and -44.1%; in [19] (at 0.5 µM), 5.04% (inactive) and -9.72% (inactive); in test [19] (setting [33]) it was 22% and -3.16%. In addition, the inhibition was -5.11% and -14.8% in test [19] (setting [34]); 7.16% and -18.1% in test [19] (single agent, at 0.05 µM); -20.2% and -4.99% in test [19] (single agent, at 5 µM).

For the origin of these results see PubChem BioAssay.
